Screens (PubChem BioAssay)
Compounds with a hit are over-represented: about 21% of the library has one in this group of screens.
CYP2C19 activ: increases human CYP2C19 enzyme activity. P33261. recombinant CYP2C19, luciferin-H EGE luminescence; stronger effect = higher value; 0 = fully inhibited enzyme, 1 = untreated enzyme. activation factor at 5 µM. 96,000 tested, under 10 active. AID 1025;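 active = activation factor of at least 2 at 5 µM in the primary screen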;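 note: 0 = wells with 2.5 mM tranylcypromine and 1 = vehicle-only wells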
CYP2C9 activ: activators of human CYP2C9; recombinant CYP2C9, luciferin-H conversion, luminescence; stronger effect = higher value; factor 1 = untreated enzyme, 0 = blocked; actives 1.4% (n = 96,000); activation factor at 5 µM;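 active = activation factor of 2 or more for CYP2C9 at a 5 µM dose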;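 note: 0 = sulfaphenazole-blocked wells and 1 = vehicle-only wells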
Target sequence (P11712 whole entry, looked up): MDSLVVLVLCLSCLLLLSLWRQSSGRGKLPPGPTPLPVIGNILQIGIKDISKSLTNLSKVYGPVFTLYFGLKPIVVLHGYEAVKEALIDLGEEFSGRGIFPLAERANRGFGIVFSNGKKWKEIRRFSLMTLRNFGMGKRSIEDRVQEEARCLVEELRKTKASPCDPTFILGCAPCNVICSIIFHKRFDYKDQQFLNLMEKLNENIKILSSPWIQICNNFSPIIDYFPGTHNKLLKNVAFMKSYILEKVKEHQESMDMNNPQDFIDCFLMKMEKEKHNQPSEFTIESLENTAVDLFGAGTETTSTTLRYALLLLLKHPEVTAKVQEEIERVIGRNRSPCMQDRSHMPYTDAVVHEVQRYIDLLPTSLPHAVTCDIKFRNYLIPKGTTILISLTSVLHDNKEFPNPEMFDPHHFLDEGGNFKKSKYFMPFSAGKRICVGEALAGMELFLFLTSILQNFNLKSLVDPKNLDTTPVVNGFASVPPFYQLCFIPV
CYP2C9 inhib: human CYP2C9 inhibition; P11712; CYP2C9 Supersomes, luciferin-H conversion, luminescence; inhibition, % at 5 µM; actives 20% (n = 96,000); AID 777;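 active = blocking of liver enzyme CYP2C9 beyond about 50% at 5 µM, limit read from the data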
MRP-1 activ: MRP-1 activation | viability increase, % at 10 µM | H69AR cells + doxorubicin, viability rescue, CellTiter-Glo | actives 0.61% (n = 140,000) | AID 799;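 active = viability gain under doxorubicin at or above a set limit, the compound median plus 3 SD, cut at about 4.7% in these data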;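 note: MRP-1 overexpressing cells given doxorubicin 25 µM after compound pretreatment; 18-22 h compound pretreatment then 72 h with doxorubicin before readout; 0% = doxorubicin-only wells and 100% = vehicle-treated cells without doxorubicin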
CYP2C19 inhib: blocks human cytochrome P450 2C19; P33261; CYP2C19 Supersomes, luciferin-H EGE luminescence, 30 min; inhibition, % at 5 µM; actives 21% (n = 96,000); AID 778;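 active = CYP2C19 inhibition above a set limit at 5 µM in the primary screen, cut at about 50% in these data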;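 note: plate controls were negative control wells for no effect and 2.5 mM tranylcypromine positive control for full effect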
MRP resist rev: MRP-mediated drug resistance reversal. differential viability (reversal), % at 10 µM. actives 0.04% (n = 85,000). H69AR cells + 2 uM doxorubicin, CellTiter-Glo, 72 h. AID 602;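 active = viability drop by adding the cancer drug above about 55%, with treated viability meeting a 40% cutoff, limit read from the data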;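 note: viability without doxorubicin minus viability with 2 µM doxorubicin for each compound; larger differential means the compound sensitizes cells more to doxorubicin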
The depositor's hits bear a star.

How did N/C(=N\OC(=O)CSc1ccccc1)c1ccc([N+](=O)[O-])cc1 do in these assays?
MRP-1 activ: -2

Results for CC(=O)Nc1ccc(NC(=O)CN2CCN(c3cccc(C(F)(F)F)c3)CC2)cc1 ?
CYP2C19 activ: 0.9; CYP2C9 activ: 0.8; CYP2C9 inhib: 17; MRP-1 activ: -2; CYP2C19 inhib: 14

What do the screens show for `COC(=O)c1ccc(C2NC(C(=O)O)CS2)cc1` (stereo not drawn)?
CYP2C19 activ: 1; CYP2C9 activ: 0.6; CYP2C9 inhib: 40; MRP-1 activ: 1; CYP2C19 inhib: 2; MRP resist rev: 5

What do the screens show for `CCSC1=NC2(CCCCC2)Nc2sc3c(c21)CCCC3`?
CYP2C19 activ: 0.4; CYP2C9 activ: 0.3; CYP2C9 inhib: 74*; MRP-1 activ: -2; CYP2C19 inhib: 63*; MRP resist rev: -9

Results for O=C(CSc1nncs1)Nc1ccc(Cl)cn1 ?
MRP-1 activ: 2

What do the screens show for `CC1(C)CC(=O)c2c(nc(SCC(=O)Nc3nsc(-c4ccccc4)n3)c(C#N)c2-c2ccccc2)C1`?
CYP2C19 activ: 0.5; CYP2C9 activ: 0.2; CYP2C9 inhib: 85*; MRP-1 activ: -6; CYP2C19 inhib: 54*

How did COc1ccc(N2CCN(CCNC(=O)C3CCN(S(=O)(=O)c4cccs4)CC3)CC2)cc1 do in these assays?
CYP2C19 activ: 0.9; CYP2C9 activ: 0.9; CYP2C9 inhib: 12; MRP-1 activ: 0; CYP2C19 inhib: 8; MRP resist rev: 14

How did O=C(OCC(=O)N1CCCC1)c1cccs1 do in these assays?
CYP2C19 activ: 1; CYP2C9 activ: 1; CYP2C9 inhib: -4; MRP-1 activ: 1; CYP2C19 inhib: 5; MRP resist rev: 4

Results for O=S(=O)(c1ccc2c(c1)OCCO2)N1CCC(O)(c2ccc(Cl)cc2)CC1 ?
CYP2C19 activ: 0; CYP2C9 activ: 0.9; CYP2C9 inhib: 12; MRP-1 activ: -1; CYP2C19 inhib: 98*; MRP resist rev: -12

How did O=C(OCN1C(=O)c2ccccc2C1=O)c1ccccc1 do in these assays?
CYP2C19 activ: 0.3; CYP2C9 activ: 1.6; CYP2C9 inhib: -61; MRP-1 activ: 0; CYP2C19 inhib: 68*; MRP resist rev: -12

Results for CC1=C(C(=O)N2CCOCC2)C(c2ccc(C)cc2)NC(=S)N1 (stereo not drawn) ?
MRP-1 activ: 2

Results for c1ccc2c3c([nH]c2c1)-c1[nH]ncc1CC3 ?
CYP2C19 activ: 0.8; CYP2C9 activ: 0.3; CYP2C9 inhib: 67*; MRP-1 activ: -2; CYP2C19 inhib: 24; MRP resist rev: -5

Results for CCOC(=O)c1ccc(NC(=O)C2CC2)cc1 ?
CYP2C19 activ: 0.2; CYP2C9 activ: 0.7; CYP2C9 inhib: 35; MRP-1 activ: 2; CYP2C19 inhib: 79*; MRP resist rev: -1

How did CCC(C)(C)C1CCc2c(sc(N)c2C(N)=O)C1 (stereo not drawn) do in these assays?
MRP-1 activ: 0

Results for O=C(CSc1ccc(Cl)cc1)Nc1ccccc1N1CCN(C(=O)c2ccccc2)CC1 ?
CYP2C19 activ: 0.9; CYP2C9 activ: 0.8; CYP2C9 inhib: 24; MRP-1 activ: 0; CYP2C19 inhib: 10

How did CCn1c(=O)cc(SCC(=O)N2CCCCC2)c2ccccc21 do in these assays?
CYP2C19 activ: 0.9; CYP2C9 activ: 1.8; CYP2C9 inhib: -78; MRP-1 activ: -1; CYP2C19 inhib: 7; MRP resist rev: 20

What do the screens show for `COC(=O)/C=C1/S/C(=N/NC(=O)c2ccccc2C)NC1=O`?
CYP2C19 activ: 0.9; CYP2C9 activ: 0.2; CYP2C9 inhib: 78*; MRP-1 activ: -1; CYP2C19 inhib: 6; MRP resist rev: 9

How did CCOC(=O)Cc1csc(NC(=O)CSc2nnc(-c3ccc(F)cc3)o2)n1 do in these assays?
CYP2C19 activ: 0.8; CYP2C9 activ: 0.4; CYP2C9 inhib: 56*; MRP-1 activ: 2; CYP2C19 inhib: 16; MRP resist rev: -1

How did Cc1ccc(Cn2ccc(=O)c(OCc3ccccc3)c2C)cc1 do in these assays?
CYP2C19 activ: 0.6; CYP2C9 activ: 0.7; CYP2C9 inhib: 28; MRP-1 activ: 0; CYP2C19 inhib: 44; MRP resist rev: 11

Results for CCOC(=O)NCc1ccc(S(=O)(=O)Nc2ccccc2C)cc1 ?
CYP2C19 activ: 0.3; CYP2C9 activ: 0.8; CYP2C9 inhib: 25; MRP-1 activ: -1; CYP2C19 inhib: 69*; MRP resist rev: 11

What do the screens show for `CCOC(=O)c1c(-c2ccccc2Cl)cn2ccccc12`?
CYP2C19 activ: 0.3; CYP2C9 activ: 0.2; CYP2C9 inhib: 78*; MRP-1 activ: -1; CYP2C19 inhib: 73*

Results for Nc1nc(SCC(=O)N2CCCc3ccccc32)[nH]c(=O)c1-c1ccccc1 ?
CYP2C19 activ: 0.5; CYP2C9 activ: 0.5; CYP2C9 inhib: 51*; MRP-1 activ: -1; CYP2C19 inhib: 46; MRP resist rev: 1

What do the screens show for `O=C(CCCc1nc2ccccc2s1)NC(c1ccccc1)c1ccccc1`?
MRP-1 activ: -1

Results for Cc1ccc(S(=O)(=O)N(CC(=O)N2CCC(C)CC2)Cc2ccccc2F)cc1 ?
CYP2C19 activ: 0.2; CYP2C9 activ: 0.2; CYP2C9 inhib: 79*; MRP-1 activ: -1; CYP2C19 inhib: 84*; MRP resist rev: 21

How did O=C(NCN1C(=O)C2C3C=CC(C3)C2C1=O)Nc1nccs1 (stereo not drawn) do in these assays?
MRP-1 activ: 0

How did Cc1c(C)c(C)c(/C=[N+](/C)[O-])c(C)c1C do in these assays?
MRP-1 activ: -2

Results for O=C(COc1ccc(S(=O)(=O)NC2CCCCC2)cc1Cl)Nc1ccc2c(c1)OCO2 ?
CYP2C19 activ: 0.5; CYP2C9 activ: 0.1; CYP2C9 inhib: 87*; MRP-1 activ: -1; CYP2C19 inhib: 50; MRP resist rev: 8

What do the screens show for `O=C(Nc1ncccc1O)c1cccc(S(=O)(=O)N2CCc3ccccc32)c1`?
CYP2C19 activ: 0.3; CYP2C9 activ: 0.2; CYP2C9 inhib: 75*; MRP-1 activ: -1; CYP2C19 inhib: 72*; MRP resist rev: -8

Results for N=C1/C(=C/c2cccn2Cc2ccc(Cl)cc2)C(=O)N=C2SC=CN12 ?
MRP-1 activ: 0

How did CCOC(=O)/C=C/C(=O)Nc1ccccc1-c1ccccc1NC(=O)/C=C/C(=O)OCC do in these assays?
MRP-1 activ: -5

How did O=C(COc1ccc(Cl)cc1Cl)Nc1ccccn1 do in these assays?
CYP2C19 activ: 0.3; CYP2C9 activ: 0.2; CYP2C9 inhib: 78*; MRP-1 activ: -3; CYP2C19 inhib: 70*; MRP resist rev: -8

How did COc1ccc(/C=C2\CCc3ccccc3C2=O)cc1Cn1cccn1 do in these assays?
CYP2C19 activ: 0.2; CYP2C9 activ: 0.5; CYP2C9 inhib: 49; MRP-1 activ: -3; CYP2C19 inhib: 78*

What do the screens show for `O=C1c2ccccc2C(=O)N1CCCC(=O)N1CCCc2ccccc21`?
CYP2C19 activ: 0.2; CYP2C9 activ: 1; CYP2C9 inhib: -2; MRP-1 activ: 1; CYP2C19 inhib: 83*; MRP resist rev: -4
